Measured values from PubChem BioAssay (NCI).
The panel holds about 83,000 compounds, 20% with a hit somewhere; the sample as a whole holds those more often.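 Step 1: grow cells in 96-well plates. Step 2: add test compound at a single concentration. Step 3: incubate 48 h. Step 4: record percent growth.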 Values without a mark were called inactive. Activity calls are given as the source filed them. Rule for the calls: active = growth percent below 10; inactive = the rest.

These compounds were tested on HL-60(TB) leukemia (assay: NCI-60 one-dose screen, 48 h (100 = growth as untreated, 0 = no growth, -100 = all killed)). Conditions: 10 µM unless noted.

| SMILES | growth |
| --- | --- |
| CN(C)C=Nc1cc(Cl)ccc1Cl | 102% |
| Clc1nc(Oc2ccccc2)nc(-c2cn(-c3ccccc3)c3ccccc23)n1 | 63.2% |
| N#CC1=C(N)Oc2c(c(=O)[nH]c3ccc(Cl)cc23)C12C(=O)c1ccccc1C2=O | 99.8% |
| C/C(=C(/c1ccc(O)cc1)c1ccc(OCCN2CCCC2)cc1)c1ccccc1 | 45.1% |
| CCN(CC)CCNCC(O)Cc1ccc(OC)cc1 (stereo not given) | 59.1% |
| COc1ccc(/C(=C2\O[C@@H]([C@H](O)CO)[C@H]3OC(C)(C)O[C@@H]23)c2cc(OC)c(OC)c(OC)c2)cc1O | -2.8% (active) |
| Cc1cc(=O)cc(C)n1-c1ccccc1 | 103% |
| O=C(Nn1c(NCC(=O)N2c3ccccc3Sc3ccccc32)nnc1-c1ccc(O)cc1)c1ccccc1 | 98.6% |
| CC(C)(C#N)Nc1ccccc1 | 105% |
| CCCCCOC(=O)c1ccccc1O | 99.4% |
| COc1ccc(/C=C/C(=O)c2ccc(NC(=O)CSc3nnc(-c4cc(OC)c(OC)c(OC)c4)o3)cc2)cc1 | -53.4% (active) |
| Clc1ccc(C2=NN(c3ccc(Cl)cc3)C(c3cccc(Nc4ccnc5cc(Cl)ccc45)c3)C2)cc1 (stereo not given) | 102% |
| COc1cc(NC(C)CCCN)c2nc(C)ccc2c1OC (stereo not given) | -12.2% (active) |
| Cc1cc(C)cc(Nc2ccc([N+](=O)[O-])c(NCCN3CCOCC3)n2)c1 | -13.9% (active) |
| CCNC(=O)Oc1ccc[nH]c1=O | 94.1% |
| Cc1ccc2nc(/C(C#N)=C(/CCCO)NC(Cc3ccccc3)C(=O)OCc3ccccc3)[nH]c(=O)c2c1 (stereo not given) | 122% |
| CC(=O)c1nc2ccccc2n1CC(=O)c1cccc(Cl)c1 | -28.9% (active) |
| O=C(Cn1nnc2ccccc21)N/N=C/c1ccccc1F | 107% |
| CC1(C)NC(=S)NC1=O | 89.9% |
| N#Cc1ccc(NC2c3ccccc3CC2O)cc1 (stereo not given) | 78.7% |

| SMILES | growth |
| --- | --- |
| c1cc(OCCN2CCCCC2)cc(-c2n[nH]c3ccc(-c4ncn[nH]4)cc23)c1 | 39% |
| N=c1c(C(=O)OCc2ccccc2)ncc(CCl)n1O | 81.4% |
| CCCCC1=C(Br)C(=O)c2nc(C)ccc2C1=O | 77% |
| O=C1NC(Cc2c[nH]c3ccccc23)C(=O)N1Cc1ccc(Cl)cc1 (stereo not given) | 74% |
| COc1ccc2nc(Cl)c(/C=C3\CC(c4ccccc4)=NN(c4ccccc4)C3=O)cc2c1 | 99% |
| C=CCN(/C=C1/C(=O)O[C@H](COC)[C@@]2(C)C1=C(O)C(=O)C1=C2[C@H](OC(C)=O)C[C@]2(C)C(=O)CC[C@@H]12)CC=C | 5.66% (active) |
| O=C1OC2C(I)C3CC2C1C3c1ccccc1 (stereo not given) | 85.7% |
| COc1ccc2sc3c(NCCCNCCO)nc4ccccc4c3c(=O)c2c1 | 36.5% |
| CCCC(=O)c1cccs1 | 87.9% |
| NC(=O)C1=C[C@H]2[C@H]3C=C[C@@]2(O)C(=O)O[C@@H]3O1 | 41.6% |
| Cc1ccc(C)c2c1SC1=NNC(Oc3ccc(Cl)cc3)=C(C#N)C(=N)N12 | 122% |
| CCn1cc(C(=O)O)c(=O)c2cnc(N3CCCC3)nc21 | 75.9% |
| OC(CCN1CCCC1)(c1ccccc1)C1CCCCC1 (stereo not given) | 119% |
| O=C(/C=C/c1ccccc1)c1c[nH]c2ccccc2c1=O | -12.9% (active) |
| O=C1c2ccccc2C(=O)c2cc(Cn3c[n+](Cc4ccc5ccccc5c4)c4ccccc43)ccc21 | -49.2% (active) |
| c1ccc2cc(C[n+]3ccn(CCCCCCCCCCn4cc[n+](Cc5ccc6ccccc6c5)c4)c3)ccc2c1 | -67.8% (active) |
| Cc1cc2c3c(cccc3c1)C(=O)c1ccccc1-2 | 101% |
| C=CC(=O)Nc1cccc(C)c1Nc1cc(-c2cccnc2Cc2c(C)c(OC)cc(OC)c2C)ncn1 | -23% (active) |
| COc1ccc(-c2nc3sc(-c4ccccc4)c(-c4ccccc4)n3c2/C=C/c2ccc(F)cc2)cc1 | 105% |
| COc1ccc(/C=C(\C#N)n2nnc3ccc(Cl)cc32)cc1 | 86.6% |
